Structures are written as SMILES. Where “and” joins values, the source holds several entries; their conditions need not be identical. Equal entries are not always repeated. Screen size: about 310,000 compounds; about 11,000 (3.5%) were called active. Another 4% or so got no clear call; they are omitted. Calls come from the whole dose curve; as a rule, active = well fitted inhibition curve with a large enough effect; inconclusive = small, poorly fitted or top-dose-only effect, or another doubt; inactive = no such curve, though single readings can be large or run the other way. The sample as a whole holds a higher share of actives than the screen did. Some compounds were tested as several samples or in several runs, with calls that do not always agree.
Potency is the fitted concentration of half-maximal effect.

The target in this experiment is 4'-phosphopantetheinyl transferase ffp (Bacillus subtilis) (UniProt Q9F4F7). The experiment can be described thus: qHTS Assay for Inhibitors of Bacillus subtilis Sfp phosphopantetheinyl transferase (PPTase).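 For largest response in the series, negative = inhibition: 0% = enzyme reaction without inhibitor and -100% = no enzyme wells.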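 Note: the enzyme is Sfp with the accession as filed and its product quenches rhodamine fluorescence.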 The settings on record: Biochemical Sfp PPTase activity. From the text: Assay Submitter: Michael Burkart, University of California, San Diego
Screening Center PI: Austin, C.P.
Screening Center: NIH Chemical Genomics Center [NCGC]
The covalent attachment of a phosphopantetheinyl (4'-PP) arm to a variety of synthases and other proteins is a key posttranslational protein modification. The 4'-PP is installed on the proteins post-translationally from coenzyme A (CoA) on a conserved serine residue by action of phosphopantetheinyl transferase (PPTase) enzymes. Phosphopantetheinylation is essential for synthase activity, and removal of the PPTase gene precludes natural product synthesis in microorganisms, or in the case of fatty acid biosynthesis, renders the organism unviable. PPTase enzymes belong to a distinct structural superfamily. Within bacteria, these enzymes are grouped into two classes based upon primary structure, the AcpS-Type and Sfp-Type PPTases.
Sfp-type PPTases, corresponding to an activator of surfactin production in Bacillus subtilis, are responsible for modifying type I polyketide and nonribosomal peptide synthases of prokaryotes. Sfp-type PPTases are responsible for the activation of a variety of pathogen-associated virulence factors. Among these compounds are toxins such as mycolactone from Mycobacterium ulcerans, siderophores such as vibriobactin from Vibrio cholerae or mycobactin from Mycobacterium tuberculosis, as well as the mycolic acids which form the waxy cell wall of Mycobacteria. The biosyntheses of these natural products are considered attractive targets for drug design.
In search of small molecule Sfp-PPTase inhibitors, a fluorescence quenching assay was developed for detection of Bacillus subtilis Sfp-PPTase enzymatic activity in a miniaturized high-throughput format. The consensus ybbr acceptor peptide […] was N-terminally labeled with Black Hole Quencher-2 (BHQ-2) and used in combination with rhodamine-labeled coenzyme A as a co-substrate.
Inhibition of Sfp-PPTase was detected by recording the fluorescence intensity change over a 30-minute reaction period at a 525 nm excitation and 598 nm emission. Reagents were supplied by Michael Burkart and Timothy Foley, University of California at San Diego.
This BioAssay deposition is for validation of the developed Sfp-PPtase assay.
Assay Buffer: 50 mM Hepes-Na pH 7.6, 10 mM MgCl2, 0.01% Nonidet P-40, and 0.01% BSA.
3 uL of Sfp-PPTase enzyme (final concentration 15 nM) and 1 uL of substrate mixture (final concentration for rhodamine-CoA and BHQ-2-YbbR 5 uM and 12.5 uM, respectively) dispensed in columns 1, 2, 5 - 48. Columns 1 and 2 used to generate neutral control (uninhibited reaction)
Three uL of reagents, consisting of buffer (in columns 3 and 4 as negative control) and Sfp-PPTase (in columns 1, 2, 5 - 48) were dispensed into 1,536-well Greiner black solid bottom plate. Compounds (23 nL) were transferred via Kalypsys pintool equipped with 1,536-pin array. The plate was incubated for 15 min at room temperature, followed by the addition of 1 uL substrate to start the reaction. The plate was then centrifuged at 1000 rpm for 15 seconds, and the fluorescence intensity recorded on a ViewLux High-throughput CCD imager (Perkin-Elmer) using standard BODIPY optics (525 nm excitation and 598 nm emission). The plate was then incubated for 30 minutes, and a second read on the ViewLux was performed. The fluorescence intensity difference over the 30-minute period was used to calculate the respective reaction rate for each well.
A general note: Quantitative high-throughput screening tests each substance at several concentrations.
As for `CC(C)C(=O)Nc1nnc(SCC(=O)N2C(C)CCCC2C)s1` (stereo unspecified), the largest response in the series, negative = inhibition was -17.7% (inactive).

In the case of `CN(C)S(=O)(=O)c1ccc(C(=O)NCCN=C2NS(=O)(=O)c3ccccc32)cc1`, the largest response in the series, negative = inhibition was 2.12% (inactive).

Take `Cc1ccc(NS(=O)(=O)c2ccc3c(c2)oc(=O)n3C)c(C)c1`: the largest response in the series, negative = inhibition was 5.37% (inactive). On to `COC(=O)COc1ccc2c(c1C)O/C(=C\c1ccco1)C2=O`, for which the Potency was 50.1 µM (active). On the same count and under the same terms, with `CSc1nc(C)cc(SC(C(C)=O)C(=O)Nc2ccccc2)n1` (stereo unspecified) the figure was 50.1 µM (active). For the compound `CCOc1ccc(S(=O)(=O)N2CCC(c3ccccc3)CC2)cc1C(=O)O`, the largest response in the series, negative = inhibition was 13.6% (inactive). As for `COCCN1CCn2c(nc3cc(NS(C)(=O)=O)ccc32)C1`, the largest response in the series, negative = inhibition is 11.6% (inactive).

With `CCn1cc(C(=O)NCC2CCCO2)c(=O)c2cc(S(=O)(=O)N3CCCCC3)ccc21` (stereo unspecified), the largest response in the series, negative = inhibition was 4.08% (inactive). As to `CC(C)(C)OC(=O)NCCCC1=CC2=CC(=O)C(C)(OC(=O)c3ccco3)C(=O)C2=CO1` (stereo unspecified), the largest response in the series, negative = inhibition is -0.751% (inactive).

For the compound `CCOCCCNC(=O)C1(O)c2cc(Br)ccc2NC(=O)N1c1ccc(C)c(C)c1` (stereo unspecified), the largest response in the series, negative = inhibition is -2.61% (inactive). Still for that read-out and setting: then `COc1ccc(N2CCN(S(=O)(=O)c3ccc4c(c3)N(C(C)=O)CCO4)CC2)cc1`, with 11.9% (inactive); and `O=C1Nc2cc(C(=O)N3CCC(N4CCCCC4)CC3)ccc2S/C1=C\c1ccccc1`, with -28.2% (inactive).

As to `COc1cc(C(=S)NCc2ccccc2)cc(Br)c1O`, the Potency was 8.91 µM (active). Turning to `CCc1cc(=O)oc2c(C)c(OCC(=O)N3CC[C@@]4(O)CCCC[C@H]4C3)ccc12`, the largest response in the series, negative = inhibition is 6.44% (inactive).

With `CC(NC(=O)COc1ccc(-c2ccccc2)cc1)C1CCCO1` (stereo unspecified), the largest response in the series, negative = inhibition was -4.17% (inactive). Still for that read-out and setting: with `Cc1cc(C)c(OCC(=O)N/N=C/c2ccco2)c(C)c1` the figure was 2.54% (inactive). Still for that read-out and setting: with `O=C(CN1C(=O)COc2ccc(Cl)cc21)Nc1ccc(N2CCOCC2)cc1` the figure was 9.73% (inactive); with `CC[C@H](C)[C@H](NC(=O)[C@H](Cc1cnc[nH]1)NC(=O)[C@@H](N)CCC(=O)O)C(=O)N1CCC[C@H]1C(=O)N[C@@H](C)C(=O)O`, 3.28% (inactive); with `CCCC(=O)N(CCN1CCOCC1)c1nc2ccc(OCC)cc2s1`, 4.61% (inactive). Turning to `COc1cc(C2/C(=C(\O)c3ccc4c(c3)CC(C)O4)C(=O)C(=O)N2c2nnc(C)s2)cc(OC)c1OC` (stereo unspecified), the largest response in the series, negative = inhibition is -19.8% (inactive). Same read-out and setting: then `COc1cc(C)cc(CN2CCC(Cc3ccccc3)CC2)c1O`, with 15.6% (inactive). `COc1ccc(-c2c(C#Cc3ccccc3)c3ccccc3n2C)cc1`: the largest response in the series, negative = inhibition was -20.7% (inactive). On the same count and under the same terms, then `CC(=O)Nc1ccc(NC(=O)CC2CCCC2)cc1`, with 1.03% (inactive). Consider `Cc1ccc(/C=C(\C#N)C(=O)Nc2cccc3ncccc23)o1`, for which the Potency is 8.91 µM (active). With `Cc1cc(N2CCN(S(=O)(=O)c3ccc(C)c(C)c3)CC2)c2ccccc2n1`, the largest response in the series, negative = inhibition was -20.8% (inactive). Still for that read-out and setting: with `COc1ccc(C=Nc2cccc3ncccc23)cc1` the figure was -8.45% (inactive); with `S=c1[nH]nc(-c2cccnc2)n1/N=C/C(Cl)=C\c1ccccc1`, -12.9% (inactive). Same read-out and setting: then `CC(=N\NC(=O)c1cc(Br)ccc1O)/C(=N/O)C(=O)Nc1ccccc1`, with 16.6% (inactive). For `CCCOc1ccc(C2=CSC3=NCCN23)cc1Cl`, the largest response in the series, negative = inhibition was 16% (inactive). As for `O=C(CCNC(=O)C1CCN(S(=O)(=O)c2ccccc2)CC1)NC1CC1`, the largest response in the series, negative = inhibition is 5.65% (inactive). Take `CN(CC(=O)NCCN1CCOCC1)S(=O)(=O)c1ccc(F)cc1`: the largest response in the series, negative = inhibition is 16.5% (inactive). Consider `CCc1ccccc1N(CC(=O)NCCSCc1ccco1)S(C)(=O)=O`, for which the Potency is 17.8 µM (active). In the case of `C=C(Cl)COC(=O)C1C2C=CC(C2)C1C(=O)O` (stereo unspecified), the largest response in the series, negative = inhibition was -7.02% (inactive). Same read-out and setting: with `CCOc1ccc(C(C(=O)NC2CCCC2)N(C(=O)c2snc(C(N)=O)c2N)C2CCCC2)cc1` (stereo unspecified) the figure was 16.6% (inactive); with `CC(NC(=O)c1ccco1)c1ccc2c(c1)OCO2` (stereo unspecified), 11.2% (inactive).

Turning to `Cc1cc(C)nc(N/N=C/c2ccc([N+](=O)[O-])o2)n1`, the Potency was 79.4 µM (active).

For `NC(N)=N/N=C/c1ccc(Cl)c([N+](=O)[O-])c1`, the largest response in the series, negative = inhibition is 6.82% (inactive). Same read-out and setting: then `Cc1cc(C)cc(NC(=O)C2CCN(c3nc(C)cc(C)n3)CC2)c1`, with 9.84% (inactive).

Regarding `Fc1ccc(-c2ccc(-c3nn4c(-c5ccco5)nnc4s3)o2)cc1`, the Potency was 17.8 µM (active). In the case of `CC1(c2ccccc2Cl)NC(=O)N(CC(=O)NC(=O)NCc2ccco2)C1=O` (stereo unspecified), the Potency was 79.4 µM (active). On to `CCc1c(C)sc(NC(=O)c2cccs2)c1C(N)=O`, for which the Potency is 14.1 µM (active).

As for `Cc1ccccc1CN1C[C@@H]2C[C@@H](c3cn(C)nc3-c3ccccc3)N3CCC[C@@]23C1=O`, the Potency is 3.16 µM (active). With `COc1ccccc1OCCNCC(O)COc1cccc2[nH]c3ccccc3c12` (stereo unspecified), the Potency is 50.1 µM (active); the largest response in the series, negative = inhibition is -10.5% (inactive) and 8.7% (inactive) and -18.4% (inactive). For the compound `c1ccc(-c2cc(-c3ccccc3)[nH]n2)cc1`, the largest response in the series, negative = inhibition is 4.07% (inactive). The same measure, in the same setting: with `COc1ccc(/C(O)=C2/C(=O)C(=O)N(CCCN(C)C)C2c2ccccc2)cc1OC` (stereo unspecified) the figure was 6.96% (inactive); with `COc1ccc(-c2c3c(=O)n(C)c(=O)n(C)c3cn2-c2cccc(OC)c2)cc1`, 3.62% (inactive). On to `CCOC(=O)c1ccc(-c2ccc(C(=O)Nc3cccnc3)o2)cc1`, for which the Potency is 44.7 µM (active). In the case of `CCOC(=O)c1sc(NC(=O)c2sc(C)nc2C)nc1C`, the largest response in the series, negative = inhibition is 11.7% (inactive). Same read-out and setting: then `O=c1cc(-c2ccc(O)cc2)oc2c(-c3cc(-c4cc(=O)c5c(O)cc(O)cc5o4)ccc3O)c(O)ccc12`, with -11.5% (inactive). Regarding `CC/C=C\C/C=C\C/C=C\C/C=C\C/C=C\C/C=C\CCC(=O)NC(C)C(=O)O` (stereo unspecified), the largest response in the series, negative = inhibition was -29.1% (inactive).

As to `CC[C@H](C)[C@H](NC(=O)[C@H](Cc1ccc(O)cc1)NC(=O)[C@@H](NC(=O)[C@H](CCCN=C(N)N)NC(=O)[C@@H](N)CC(=O)O)C(C)C)C(=O)N[C@@H](Cc1cnc[nH]1)C(=O)N1CCC[C@H]1C(=O)N[C@@H](Cc1ccccc1)C(=O)O`, the largest response in the series, negative = inhibition was -1.37% (inactive). On the same count and under the same terms, then `C/C=C(/C)C(=O)Nc1cccc(C2=NOC3(C2)C[C@@H](C(N)=O)N(C(=O)C2(C)CC2)C3)c1` (stereo partly specified), with -3.68% (inactive). Consider `C(=N\Nc1ccc2ccccc2n1)/c1ccc2c(c1)OCO2`, for which the Potency is 50.1 µM (active). Regarding `CC1(c2ccc3ccccc3c2)NC(=O)NC1=O` (stereo unspecified), the largest response in the series, negative = inhibition is 12% (inactive).

For the compound `CCN(CC(=O)NC(=O)NCc1ccccc1)Cc1nc2ccccc2c(=O)[nH]1`, the largest response in the series, negative = inhibition is -53% (inactive). The same measure, in the same setting: then `C=CCN1CCN(C(=O)CCCc2ccccc2)CC1`, with 13.4% (inactive). On the same count and under the same terms, with `O=c1ccc2cc(S(=O)(=O)NCCCc3ccccc3)ccc2[nH]1` the figure was 6.03% (inactive). On to `COc1ccc(C2/C(=C(/O)c3ccc(OC(C)C)cc3)C(=O)C(=O)N2CCCN2CCOCC2)cc1` (stereo unspecified), for which the largest response in the series, negative = inhibition is -22.3% (inactive). Still for that read-out and setting: then `N#Cc1c(C(F)(F)F)cc(-c2ccc(Cl)cc2)nc1SCC(=O)O`, with 7.84% (inactive). On to `CCOc1ccc(N(CC(=O)Nc2ccccc2F)S(=O)(=O)c2c(C)[nH]c(=O)[nH]c2=O)cc1`, for which the largest response in the series, negative = inhibition was 9.89% (inactive).

The values above are taken from PubChem BioAssay AID1490 (National Center for Advancing Translational Sciences (NCATS), 2009).
